# This is part of a sample that, as a whole, favours compounds with a hit. Of some 83,000 tested, about 20% had one in any assay.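 Single-concentration screen, 48 h exposure, 96-well plates. Endpoint: percent growth. Below 10 = active.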 Active and inactive are the calls of the source.
# How the values were obtained:
# Assay in all cases: NCI-60 one-dose screen, 48 h (100 = growth as untreated, 0 = no growth, -100 = all killed)
# DU-145 prostate = details: 10 µM
# K-562 leukemia = details: 10 µM
# MALME-3M melanoma = details: 10 µM
# MDA-MB-231 breast = details: 10 µM
# RXF 393 renal = details: 10 µM
# SF-268 CNS = details: 10 µM
# SF-295 CNS = details: 10 µM
# SF-539 CNS = details: 10 µM
# UACC-257 melanoma = details: 10 µM
# M14 melanoma = details: 10 µM
# HCT-15 colon = details: 10 µM
# HT29 colon = details: 10 µM
# SNB-75 CNS = details: 10 µM
# U251 CNS = details: 10 µM
# PC-3 prostate = details: 10 µM
# SK-MEL-5 melanoma = details: 10 µM
# UACC-62 melanoma = details: 10 µM unless noted
# LOX IMVI melanoma = details: 10 µM
# SK-MEL-28 melanoma = details: 10 µM
# SNB-19 CNS = details: 10 µM
Compound,growth (DU-145 prostate),growth (K-562 leukemia),growth (MALME-3M melanoma),growth (MDA-MB-231 breast),growth (RXF 393 renal),growth (SF-268 CNS),growth (SF-295 CNS),growth (SF-539 CNS),growth (UACC-257 melanoma),growth (M14 melanoma),growth (HCT-15 colon),growth (HT29 colon),growth (SNB-75 CNS),growth (U251 CNS),growth (PC-3 prostate),growth (SK-MEL-5 melanoma),growth (UACC-62 melanoma),growth (LOX IMVI melanoma),growth (SK-MEL-28 melanoma),growth (SNB-19 CNS)
CC(=O)Nc1c(C)cc(C)cc1C,101% (inactive),96.3% (inactive),102% (inactive),114% (inactive),113% (inactive),95.4% (inactive),94.3% (inactive),103% (inactive),104% (inactive),101% (inactive),102% (inactive),119% (inactive),89.2% (inactive),99.3% (inactive),103% (inactive),100% (inactive),107% (inactive),96.9% (inactive),112% (inactive),
CCN(CC)CCNc1ccc(CO)c2sc3ccccc3c(=O)c12,39.3% (inactive),63.4% (inactive),39.8% (inactive),50.1% (inactive),36.6% (inactive),40.5% (inactive),44.9% (inactive),50% (inactive),11.6% (inactive),57.5% (inactive),27.2% (inactive),18.1% (inactive),,,46.1% (inactive),,30.6% (inactive),28% (inactive),,43.2% (inactive)
O=c1[nH]cc(Cl)cc1O,96.8% (inactive),48% (inactive),91.2% (inactive),77.8% (inactive),107% (inactive),79% (inactive),82.4% (inactive),96% (inactive),92.3% (inactive),86.6% (inactive),64.4% (inactive),,93.1% (inactive),88.6% (inactive),82.2% (inactive),86.6% (inactive),40.5% (inactive),65.5% (inactive),105% (inactive),105% (inactive)
Cc1cc(C)c(CC(=O)O)c(C)c1,101% (inactive),95.2% (inactive),97.8% (inactive),120% (inactive),123% (inactive),98.6% (inactive),102% (inactive),108% (inactive),106% (inactive),98.9% (inactive),100% (inactive),99.4% (inactive),93.2% (inactive),103% (inactive),103% (inactive),101% (inactive),108% (inactive),96.5% (inactive),124% (inactive),
NC(=S)CN1CCOCC1,107% (inactive),97.7% (inactive),110% (inactive),106% (inactive),115% (inactive),102% (inactive),131% (inactive),111% (inactive),117% (inactive),120% (inactive),107% (inactive),100% (inactive),,102% (inactive),,106% (inactive),99% (inactive),104% (inactive),,104% (inactive)
O=c1cc2oc3cc(O)c(O)cc3c(-c3ccccc3O)c-2cc1O,86% (inactive),54.1% (inactive),105% (inactive),81.9% (inactive),60.1% (inactive),-1.76% (active),101% (inactive),52.3% (inactive),130% (inactive),77.1% (inactive),91.7% (inactive),,62.9% (inactive),58.4% (inactive),73.9% (inactive),74.2% (inactive),80.5% (inactive),64.8% (inactive),81.6% (inactive),72.5% (inactive)
O=C(O)c1cc([N+](=O)[O-])ccc1Cl,121% (inactive),97.7% (inactive),131% (inactive),101% (inactive),112% (inactive),114% (inactive),101% (inactive),105% (inactive),99.5% (inactive),114% (inactive),100% (inactive),84.3% (inactive),,106% (inactive),88.8% (inactive),100% (inactive),95.6% (inactive),99.5% (inactive),,99.4% (inactive)
CC1(c2ccccc2)NC(=O)NC1=O (centres undefined),125% (inactive),103% (inactive),113% (inactive),111% (inactive),110% (inactive),106% (inactive),119% (inactive),117% (inactive),84.5% (inactive),121% (inactive),110% (inactive),110% (inactive),,113% (inactive),98.6% (inactive),108% (inactive),100% (inactive),109% (inactive),,103% (inactive)
C[N+](C)=c1ccc2nc3c(cc(Nc4ccccc4)c4ccccc43)oc-2c1,55.4% (inactive),38.5% (inactive),28.2% (inactive),47% (inactive),69.2% (inactive),80.3% (inactive),59.5% (inactive),74.3% (inactive),38.6% (inactive),33.9% (inactive),56.7% (inactive),,86.7% (inactive),23.4% (inactive),47.3% (inactive),46.3% (inactive),44.8% (inactive),30.4% (inactive),,57.2% (inactive)
CCC(O)CC(CC)CO (centres undefined),121% (inactive),105% (inactive),128% (inactive),108% (inactive),119% (inactive),113% (inactive),109% (inactive),99.4% (inactive),110% (inactive),102% (inactive),104% (inactive),113% (inactive),,111% (inactive),101% (inactive),106% (inactive),112% (inactive),103% (inactive),101% (inactive),114% (inactive)
c1ncc2[nH]cnc2n1,96.6% (inactive),102% (inactive),126% (inactive),111% (inactive),112% (inactive),104% (inactive),116% (inactive),98.3% (inactive),87.1% (inactive),97.9% (inactive),87.2% (inactive),92.3% (inactive),,103% (inactive),86.3% (inactive),97.1% (inactive),91.9% (inactive),103% (inactive),100% (inactive),102% (inactive)
N#CCc1ccc([N+](=O)[O-])cc1,113% (inactive),114% (inactive),148% (inactive),100% (inactive),113% (inactive),106% (inactive),95.3% (inactive),101% (inactive),74% (inactive),101% (inactive),105% (inactive),104% (inactive),,98.5% (inactive),95.8% (inactive),101% (inactive),92.8% (inactive),100% (inactive),106% (inactive),96.6% (inactive)
COc1ccc(C2(O)CCCCC2)cc1,112% (inactive),111% (inactive),105% (inactive),97% (inactive),103% (inactive),105% (inactive),105% (inactive),109% (inactive),99.1% (inactive),101% (inactive),112% (inactive),106% (inactive),,100% (inactive),89.7% (inactive),98.6% (inactive),94.7% (inactive),96.1% (inactive),120% (inactive),102% (inactive)
CCN1C(=O)/C(=C/C=C/N(C)c2ccccc2)SC1=S,88.8% (inactive),79.1% (inactive),86.4% (inactive),94.2% (inactive),90.3% (inactive),65.7% (inactive),54.8% (inactive),92.3% (inactive),97.7% (inactive),101% (inactive),81.5% (inactive),90.4% (inactive),,85.5% (inactive),85.1% (inactive),87.5% (inactive),91.3% (inactive),91.5% (inactive),94.6% (inactive),94.1% (inactive)
O=[N+]([O-])c1cccc(C(F)(F)F)c1,120% (inactive),119% (inactive),135% (inactive),98% (inactive),98.7% (inactive),102% (inactive),101% (inactive),102% (inactive),97.3% (inactive),97.9% (inactive),93.8% (inactive),98.7% (inactive),,104% (inactive),94.6% (inactive),107% (inactive),101% (inactive),99.7% (inactive),,103% (inactive)
CN(C)Cc1cc(C(C)(C)CC(C)(C)C)ccc1O,126% (inactive),108% (inactive),100% (inactive),96.9% (inactive),138% (inactive),106% (inactive),95.6% (inactive),90.8% (inactive),112% (inactive),98% (inactive),79.4% (inactive),99.9% (inactive),79.9% (inactive),90.8% (inactive),84.1% (inactive),100% (inactive),99.5% (inactive),94.9% (inactive),109% (inactive),
FC(F)(F)c1ccc2c(c1)N(CCCN1CCN(C3CC3)CC1)c1ccccc1S2,2.25% (active),24.5% (inactive),96.7% (inactive),83% (inactive),80.7% (inactive),-4.95% (active),3.21% (active),94.2% (inactive),74.4% (inactive),34.3% (inactive),68.7% (inactive),36.1% (inactive),,25.8% (inactive),48.5% (inactive),81% (inactive),54% (inactive),37.6% (inactive),93.8% (inactive),43% (inactive)
